Laboratory results: the supplement of paper PMC9262897, “Low-cost anti-mycobacterial drug discovery using engineered E. coli” (Nature Communications, 2022)
Counter-ions that a name gives are not always drawn. ± gives the standard deviation of the averaged measurements.

How the values were obtained:
Assay in all cases: growth (OD600 after 10 h); higher = more growth (less inhibition)
[1] = system: E. coli TESEC Alr+ wild-type control; details: compound 0.1 mM; raw OD600 reference: median of DMSO wells 0.241, cell-free background 0.041
Protocol: (§1)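 TESEC Mtb Alr E. coli, or the Alr+ wild-type control, in 384-well plates with Prestwick library compounds at 0.1 mM and 1% DMSO, across arabinose induction levels of 1E3 to 1E7 nM. Growth is read as OD600 after 10 h at 37 °C in triplicate biological replicates.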

E. coli TESEC Mtb Alr [2] = details: compound 0.1 mM
Protocol: as §1

E. coli TESEC Mtb Asd = details: compound 0.1 mM
Protocol: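 TESEC E. coli strains in which the native enzyme is deleted and replaced by arabinose-inducible Mtb Asd, DapB, CysH or TrpD, each grown in its selective medium. Strains were screened against the Prestwick library at 0.1 mM and 1% DMSO in 384-well format at low and high arabinose induction. Growth is read as OD600 after 10 h in triplicate.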

[3] = system: E. coli TESEC Alr+ wild-type control; details: compound 0.1 mM; raw OD600 reference: median of DMSO wells 0.49, cell-free background 0.052
Protocol: (§2)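 TESEC Mtb Alr E. coli (ΔaraC ΔtolC ΔentC Δalr ΔdadX, arabinose-inducible Mtb Alr) or the Alr+ wild-type control strain, grown in defined M9-fructose medium without D-alanine in 96-well plates with Prestwick library compounds at 0.1 mM and 1% DMSO. Low Alr induction is 0.1 µM arabinose and high induction is 10 mM arabinose.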

E. coli TESEC Mtb Alr [4] = details: compound 0.1 mM; remark: listed apart in the source
Protocol: as §2

[5] = arabinose 1000 nM, raw OD600 reference: median of DMSO wells 0.294, cell-free background 0.041
[6] = arabinose 10000 nM, raw OD600 reference: median of DMSO wells 0.264, cell-free background 0.041
[7] = arabinose 100000 nM, raw OD600 reference: median of DMSO wells 0.201, cell-free background 0.041
[8] = arabinose 1000000 nM, raw OD600 reference: median of DMSO wells 0.193, cell-free background 0.041
[9] = arabinose 10000000 nM, raw OD600 reference: median of DMSO wells 0.146, cell-free background 0.041
[10] = arabinose induction (level): High, raw OD600 reference: median of DMSO wells 0.331, cell-free background 0.041
[11] = arabinose induction (level): Low, raw OD600 reference: median of DMSO wells 0.417, cell-free background 0.041
[12] = arabinose 100 nM, raw OD600 reference: median of DMSO wells 0.413, cell-free background 0.052
[13] = arabinose 10000000 nM, raw OD600 reference: median of DMSO wells […], cell-free background 0.052

SMILES | growth [1] | growth (E. coli TESEC Mtb Alr [2]; [5]) | growth (E. coli TESEC Mtb Alr [2]; [6]) | growth (E. coli TESEC Mtb Alr [2]; [7]) | growth (E. coli TESEC Mtb Alr [2]; [8]) | growth (E. coli TESEC Mtb Alr [2]; [9]) | growth (E. coli TESEC Mtb Asd; [10]) | growth (E. coli TESEC Mtb Asd; [11]) | growth [3] | growth (E. coli TESEC Mtb Alr [4]; [12]) | growth (E. coli TESEC Mtb Alr [4]; [13])
CCOC(=O)C1=C(C)NC(C)=C(C(=O)OC)C1c1cccc(Cl)c1Cl (stereo not given) [Felodipine] | 0.0763 ± 0.012 | 0.0729 ± 0.024 | 0.0553 ± 0.0007 | 0.0562 ± 0.0017 | 0.0517 ± 0.00035 | 0.0625 ± 0.0023 | 0.0579 ± 0.0044 | 0.0538 ± 0.002 | 0.0917 ± 0.0035 | 0.3 ± 0.099 | 0.0862 ± 0.0057
CC(C)NC[C@@H](O)COc1cccc2ccccc12 [(R)-Propranolol hydrochloride] | 0.205 ± 0.01 | 0.262 ± 0.0043 | 0.291 ± 0.0066 | 0.186 ± 0.015 | 0.216 ± 0.028 | 0.142 ± 0.0024 | 0.263 ± 0.076 | 0.2622 ± 0.0023 | 0.58 ± 0.019 | 0.4273 ± 0.0035 | 0.326 ± 0.012
CC(=O)O[C@H]1C[C@@H]2CC[C@@H]3[C@H](CC[C@@]4(C)[C@H]3C[C@H]([N+]3(C)CCCCC3)[C@@H]4OC(C)=O)[C@@]2(C)C[C@@H]1N1CCCCC1 [Vecuronium bromide] | 0.0818 ± 0.00093 | 0.0791 ± 0.0015 | 0.0482 ± 0.00074 | 0.07643 ± 0.00021 | 0.0518 ± 0.0023 | 0.07727 ± 0.00072 | 0.136 ± 0.0039 | 0.124 ± 0.0035 | 0.23 ± 0.013 | 0.396 ± 0.0098 | 0.0791 ± 0.0096
Cc1ccc(C(=O)c2ccc(CC(=O)O)n2C)cc1 [Tolmetin sodium salt dihydrate] | 0.234 ± 0.0061 | 0.281 ± 0.014 | 0.253 ± 0.0051 | 0.169 ± 0.011 | 0.184 ± 0.0077 | 0.1348 ± 0.00087 | 0.432 ± 0.032 | 0.3668 ± 0.0019 | 0.518 ± 0.05 | 0.387 ± 0.018 | 0.337 ± 0.0088
Cc1cccc(CN2CCN(C(c3ccccc3)c3ccc(Cl)cc3)CC2)c1 (stereo not given) [Meclozine dihydrochloride] | 0.278 ± 0.0073 | 0.279 ± 0.011 | 0.302 ± 0.006 | 0.174 ± 0.023 | 0.129 ± 0.0042 | 0.185 ± 0.0054 | 0.207 ± 0.024 | 0.242 ± 0.0061 | 0.427 ± 0.021 | 0.428 ± 0.031 | 0.143 ± 0.0093
